Values without a mark were called inactive. No rule for the calls is given here.
B1: design_617_b3fadc1d-0db4-4da8-8433-818493aa2ab2_1373_dldesign_0_cycle1_af2pred (protein)
chain: DAALRFAEAQLRRIERLAAEIIALGGPAWAPEAEALVAEAREALELIKTDPGAGMALLIETIERAYALLAEVRAAAA
B2: design_617_b3fadc1d-0db4-4da8-8433-818493aa2ab2_1042_dldesign_0_cycle1_af2pred (protein)
chain: MSAAEIIREALKLLKEAAKAAATDPAKAKELADKAIALGKENQGAALLLSNTARNLAATATPEEAAFLLEVAERARAVAEAL
B3: design_617_b3fadc1d-0db4-4da8-8433-818493aa2ab2_1940_dldesign_0_cycle1_af2pred (protein)
chain: MEEYRARAEELLEKAKKAAEGENGVGDVGELAVEMAKLAAEAEKASPEAGAYARAALVEISQLAIEAAKRKAA
B4: design_617_b3fadc1d-0db4-4da8-8433-818493aa2ab2_1433_dldesign_0_cycle1_af2pred (protein)
chain: GVAEQAIRGLARNTVAAIEAGTLTEEGLEKALELIRGIGEAAGPAARAVAEEAIERVREAWERRKRAEAEAAAA
B5: design_617_b3fadc1d-0db4-4da8-8433-818493aa2ab2_1728_dldesign_0_cycle1_af2pred (protein)
chain: GAALAARHGAAAARGALQGTVEEAAAQLANGLKIAAQLAPADGAAYRAAVLAVIAQASPERAAAILALAG
B6: design_618_d4ffd631-0ea2-432e-ba0f-bd3d6297b2a0_140_dldesign_0_cycle1_af2pred (protein)
chain: NEDLTKAGEKVVETQRTASEAARTSGDPAVAAEMNAIANAAIKALQAGVATGDYKTALETTEKLLKEAKAKLKEVK
B7: design_617_b3fadc1d-0db4-4da8-8433-818493aa2ab2_1384_dldesign_0_cycle1_af2pred (protein)
chain: MEELMEKVKSLGQAAIVAATAAKSAAAAGNTDAARVLLAQARRWLEEAGEAAEKAGEEAKEVYEEVRKVVEAEIAAAEAAIAAA
B8: design_618_d4ffd631-0ea2-432e-ba0f-bd3d6297b2a0_400_dldesign_0_cycle1_af2pred (protein)
chain: SSSLIDRLTGIALKGLSIAQGVLDKVEAGEATPEEIEEGIKAAEESEKAAKELSKLLAAQPAASEYYKKLAERAKEYKEKLKKALA
B9: design_617_b3fadc1d-0db4-4da8-8433-818493aa2ab2_1003_dldesign_0_cycle1_af2pred (protein)
chain: KAAALHAIKVAETLLKKAKEFLEKGKEEGPEYYKMAYATAQSAILVAQGAVEVAKKVSKKLYKKAKKLLEEAKKLAEEAKKLAE
B10: design_617_b3fadc1d-0db4-4da8-8433-818493aa2ab2_1106_dldesign_0_cycle1_af2pred (protein)
chain: GARARMEASIAQARELAAAAVAQAAAVDPAAAAAAAAALDALLAAAEAALAAGDYDAAAAAINAAVTLAIKWMQAAAAA
B11: design_617_b3fadc1d-0db4-4da8-8433-818493aa2ab2_797_dldesign_0_cycle1_af2pred (protein)
chain: AEELAEEAKKYIEEARKKVTELYNEAGATELAEEANEKLESAREIVESGREHPELLPAAVAFARSVADAQLRKAESLV
B12: design_617_b3fadc1d-0db4-4da8-8433-818493aa2ab2_2387_dldesign_0_cycle1_af2pred (protein)
chain: AAAAEGELLGKLIELARRASKLDPETANLILSGLGLYGVDPEAGVKKLLEAAELAKKAGHEELAKEIKELAEKLAAVSAA
B13: design_617_b3fadc1d-0db4-4da8-8433-818493aa2ab2_1686_dldesign_0_cycle1_af2pred (protein)
chain: MEEYLEEAKRFAESVIELSKLLLEGAPYNPALSAASLAALRKQAKARAEEAAKIDPEAAEALEKAAKTAEEAEKKAKALAA
B14: design_617_b3fadc1d-0db4-4da8-8433-818493aa2ab2_820_dldesign_0_cycle1_af2pred (protein)
chain: AEGKALVEQAKALAAQGAAHPQHAAAVAGTLANIGKYLAKLGPEYAKAAADVLNAFAKAVPSVAAQAKAAAAELEKLAKEA
B15: design_618_d4ffd631-0ea2-432e-ba0f-bd3d6297b2a0_318_dldesign_0_cycle1_af2pred (protein)
chain: MEKKEELKKKAEEAIKKLKKLKEEGASPEEINKALAEAVELAKEAAEAGDSETANRLLSEAGRLSIEALKNHAA
B16: design_617_b3fadc1d-0db4-4da8-8433-818493aa2ab2_2366_dldesign_0_cycle1_af2pred (protein)
chain: GLEKALKELKKVAEATAAAATAADPAMKPTADLLKKAAERAAAGDAETALANLNTILVLADSIAAVDPAAAKKLKEAAEKAIKIAR
B17: design_617_b3fadc1d-0db4-4da8-8433-818493aa2ab2_1817_dldesign_0_cycle1_af2pred (protein)
chain: AEEERMRAAIREIAAAAAAEVEAWAKAHPAADQAEWFAALQAAGEKAAEAMAAIDPRYAPEARALAMALGAGAVQRVKA
B18: design_617_b3fadc1d-0db4-4da8-8433-818493aa2ab2_1785_dldesign_0_cycle1_af2pred (protein)
chain: EAEEYYKKGKEYSAKGDELYKAGKYEEAIKYYQKAANYYSKASILLTKAGGDQEKIDEANANLAKALENLEKASRALREAREKEEK
B19: design_617_b3fadc1d-0db4-4da8-8433-818493aa2ab2_2293_dldesign_0_cycle1_af2pred (protein)
chain: AEEALKLLKEAKKKAEEALKLAEKGGDPEEIKALVNEALSLATKGSAQAVKHPEIAPLGNAVLGYAVDVAERVEELLKERE
B20: design_617_b3fadc1d-0db4-4da8-8433-818493aa2ab2_1083_dldesign_0_cycle1_af2pred (protein)
chain: GDPEASKEALEYAKKAEELVKKAEELKDNPELAKKLIEEAKKHIHLALAEAGKAYPEVAQKVLTTVEKVLEKIKEL
B21: design_617_b3fadc1d-0db4-4da8-8433-818493aa2ab2_943_dldesign_0_cycle1_af2pred (protein)
chain: AEAAQEAAVADMEKAAAIAKKYAELFPSTADALIKAAEDALAAVKANKETAAETAKAGLKALNATIAAAMRQALADSAA
B22: design_617_b3fadc1d-0db4-4da8-8433-818493aa2ab2_1081_dldesign_0_cycle1_af2pred (protein)
chain: GEEAAKKAQELVEKIKKLAKEIAAGTAEQAAKLLEEALKYAKEAYKLAAKADPETAAKLSAAANEELAKANRAAIALQRA
B23: design_618_d4ffd631-0ea2-432e-ba0f-bd3d6297b2a0_220_dldesign_0_cycle1_af2pred (protein)
chain: DKEEAVKLAEEGAEVALKLADKRVGAVTAAAFRGLARSIRAAEDPEDIAKIAEVAKGMKAWAEAQLKATA
B24: design_617_b3fadc1d-0db4-4da8-8433-818493aa2ab2_2043_dldesign_0_cycle1_af2pred (protein)
chain: DLVEKYREEALAEAEKLVKEGVSPEEAAEILMEKAREYFAQAAKASPEVAVKLIAKAEGYALAAKEIRERL
B25: design_617_b3fadc1d-0db4-4da8-8433-818493aa2ab2_1528_dldesign_0_cycle1_af2pred (protein)
chain: AQAVLQAASEAMVEAARVGSRASPEDRARLRALLAATSTAAIAAARGDGQAALDQAAALAAELTAAVEAVKARA
B26: design_618_d4ffd631-0ea2-432e-ba0f-bd3d6297b2a0_93_dldesign_0_cycle1_af2pred (protein)
chain: MEEVKALIARAAELLAAAAADPSTAGEKVTEAIRLLAEAAALDPSIAPLANEAMALATRGLVTGPEGLAAAEEATKAVLEAV
B27: design_617_b3fadc1d-0db4-4da8-8433-818493aa2ab2_1296_dldesign_0_cycle1_af2pred (protein)
chain: DGEKIQEVLDKAKELYKIAKEIEKKNPEYGKEILKLVQEALSLIAKGNAEEAMKKMEEAEKYAEEVKKKLKEEE
B28: design_617_b3fadc1d-0db4-4da8-8433-818493aa2ab2_944_dldesign_0_cycle1_af2pred (protein)
chain: AEAAAIEQLNTAVEIIESAAKAGERFARAAAGLFITLARQYADVVPKETLTALAERATAAAAPVPAVAERLAAALQEVIEA
B29: design_617_b3fadc1d-0db4-4da8-8433-818493aa2ab2_1993_dldesign_0_cycle1_af2pred (protein)
chain: PSVEEIGQALLDNLKKTLEEAVKASLEEAKGYAAQAAALYIGAHGASPEYGKQAEEIVKKAIKELEKKDPEKAKILKEAIEKAEALL
B30: design_618_d4ffd631-0ea2-432e-ba0f-bd3d6297b2a0_165_dldesign_0_cycle1_af2pred (protein)
chain: AAAAAKVAVAAAKSMIKQAKKFLEEGEKSGDLKLVESAKKLAEQAKNLAKFAIANPATKEEGEKLEKEAEEVKKKAEEAEKKIK
B31: design_617_b3fadc1d-0db4-4da8-8433-818493aa2ab2_1885_dldesign_0_cycle1_af2pred (protein)
chain: AEAAKKGEEAVKKAEEAKKKAEAAAAKLPASVADPVKAAADALVASAKAHAEAGNTESAEATAEVLAGMAEGTKARADALAA
B32: design_618_d4ffd631-0ea2-432e-ba0f-bd3d6297b2a0_170_dldesign_0_cycle1_af2pred (protein)
chain: AAAAAAADAEAAALAKGFVEEAKKKIEALLKAGAPEEELLAEASRVAAKAIRTFAALGWNGSHAVAAVKAITEEAKKAIEKLRA
B33: design_618_d4ffd631-0ea2-432e-ba0f-bd3d6297b2a0_110_dldesign_0_cycle1_af2pred (protein)
chain: AGAAAAEEIRALVDKAIADPATAPEYTARAAEIARAADPRLAGVGQAILAAAERLAAGSPEEAARHAAQMRELTDVVVATLLG
B34: design_617_b3fadc1d-0db4-4da8-8433-818493aa2ab2_2360_dldesign_0_cycle1_af2pred (protein)
chain: AAAQAQAQQIVDQTRAAVEEARAMAEDGATAAAAAERAAAVARQASAAIPQALAASPQIAGQLAQVALDATRVEAEARRNAA
B35: design_617_b3fadc1d-0db4-4da8-8433-818493aa2ab2_1608_dldesign_0_cycle1_af2pred (protein)
chain: SEAERIAKAAKEMIEQQKKAGVEGSPVSAEISAKNMEANAKAHSKAIIAADPKTGKKLAKEVKKYAEEAKKEVEEAAKKKLAA
B36: design_617_b3fadc1d-0db4-4da8-8433-818493aa2ab2_2347_dldesign_0_cycle1_af2pred (protein)
chain: AAAEQAAREALQGRALEKMKEYVDKLVALAKETGSEAALEAAQQVASLFTQAIIAAQQDLAAGRAALAQGEALAKAAIAALE
B37: design_617_b3fadc1d-0db4-4da8-8433-818493aa2ab2_836_dldesign_0_cycle1_af2pred (protein)
chain: VTPEEAKKRVEELVEEAIKLAEKADPAEAEKIRKTYETEGPLAAAAVIWAIGNRFAEKPETKEIGERLRELAIEAIRLLLAAAAA
B38: design_617_b3fadc1d-0db4-4da8-8433-818493aa2ab2_977_dldesign_0_cycle1_af2pred (protein)
chain: AQAVQEKAAKALATASEVAEKDQSLVPEATEAMNKASQGVALVVAGNTEEGQKLVEEALKTAEKLKKKLE

Target: CD276, Q5ZPR3
Sequence (Q5ZPR3 whole entry): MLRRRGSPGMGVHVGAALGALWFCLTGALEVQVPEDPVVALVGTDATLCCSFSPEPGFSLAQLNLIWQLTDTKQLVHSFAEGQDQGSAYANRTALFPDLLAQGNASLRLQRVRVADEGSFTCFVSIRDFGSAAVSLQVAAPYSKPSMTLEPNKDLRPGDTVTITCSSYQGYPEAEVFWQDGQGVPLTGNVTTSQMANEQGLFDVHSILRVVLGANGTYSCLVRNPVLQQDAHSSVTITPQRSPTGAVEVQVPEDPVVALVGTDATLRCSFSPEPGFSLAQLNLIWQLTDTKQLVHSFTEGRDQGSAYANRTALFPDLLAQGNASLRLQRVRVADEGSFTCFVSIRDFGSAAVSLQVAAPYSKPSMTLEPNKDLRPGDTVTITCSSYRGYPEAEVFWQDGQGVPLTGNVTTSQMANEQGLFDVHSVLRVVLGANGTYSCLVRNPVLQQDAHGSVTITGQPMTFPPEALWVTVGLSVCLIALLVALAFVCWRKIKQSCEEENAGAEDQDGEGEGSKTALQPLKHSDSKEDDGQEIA

Binder	binding in a display sort
B1	not found
B2	not found
B3	not found
B4	not found
B5	not found
B6	not found
B7	not found
B8	not found
B9	not found
B10	not found
B11	not found
B12	not found
B13	not found
B14	not found
B15	not found
B16	not found
B17	not found
B18	not found
B19	not found

Binder	binding in a display sort
B20	not found
B21	not found
B22	not found
B23	not found
B24	not found
B25	not found
B26	not found
B27	not found
B28	not found
B29	not found
B30	not found
B31	not found
B32	not found
B33	not found
B34	not found
B35	not found
B36	not found
B37	not found
B38	not found
